# High-throughput results (PubChem BioAssay)
# RGS7-Gao: regulators of human RGS7-Galphao interaction. 220,000 compounds, 0.35% hits. Multiplexed bead flow cytometry, RGS7-Galphao binding; actives lie on both sides. binding response (% of control), % at 10 µM. P09471; in the data active = binding response below about 49% or above about 150%; inconclusive = no clear call, values can overlap the other calls; inactive = in between;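 note: fluorescent Galphao held in activated GDP-AlF4 state binding bead-coupled RGS7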
# Target sequence (P09471 whole entry, looked up): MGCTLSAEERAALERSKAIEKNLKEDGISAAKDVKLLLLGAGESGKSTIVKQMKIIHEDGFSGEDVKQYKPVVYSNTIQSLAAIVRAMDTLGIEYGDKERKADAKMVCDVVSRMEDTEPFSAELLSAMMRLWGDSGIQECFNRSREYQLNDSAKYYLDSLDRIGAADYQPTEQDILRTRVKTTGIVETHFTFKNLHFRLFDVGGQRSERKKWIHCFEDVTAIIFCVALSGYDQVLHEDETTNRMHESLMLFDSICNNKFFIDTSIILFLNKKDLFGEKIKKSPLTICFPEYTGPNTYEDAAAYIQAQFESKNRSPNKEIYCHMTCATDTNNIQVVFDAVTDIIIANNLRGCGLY
# RGS4-Gao reg: human RGS4-Galphao interaction regulation; P09471; Multiplexed bead flow cytometry, RGS4-Galphao binding; actives lie on both sides; binding response (% of control), % at 10 µM; 220,000 compounds, 0.33% hits; in the data active = binding response below about 49% or above about 150%; inactive = in between;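 note: fluorescent Galphao activated with aluminum fluoride binding bead-coupled RGS4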
# RGS16-Gao HTS: RGS16-Galphao interaction regulator (human); 220,000 compounds, 0.38% hits; O15492+P09471; bead-based flow cytometry RGS16-Galphao binding, fluorescence; actives lie on both sides; binding response (% of control), % at 10 µM;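 note: Galphao activated by GDP with aluminum fluoride before binding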
# RGS8-Gao reg: regulators of human RGS8-Galphao interaction; multiplexed bead flow cytometry, RGS8-Galphao binding; actives lie on both sides; response (percent of control binding), % at 10 µM; 220,000 compounds, 0.34% hits; in the data active = response below about 60% or above about 140%; inactive = in between;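 note: Galphao activated as the GDP aluminium fluoride complex binding bead-coupled RGS8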
# Avidin bead fluor: avidin bead compound fluorescence profile | 220,000 compounds, 0.38% hits | fluorescence (KMESF) at 10 µM | Avidin beads, compound fluorescence 488/530 nm, flow cytometry; stronger effect = higher value | AID 1775; in the data active = fluorescence above about 47
# GSH bead fluor: GSH bead compound fluorescence profile; fluorescence (KMESF) at 10 µM; AID 1776; GSH beads flow cytometry, compound fluorescence 488/530 nm; stronger effect = higher value; 190,000 compounds, 0.25% hits; in the data active = fluorescence above about 89;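 note: glutathione beads carrying GST-tagged Bcl family fusion proteins plus one bare bead set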
# RGS4-Gao HTS: modulates binding between human RGS4 and Galphao. shares compounds with RGS16-Gao HTS. multiplexed bead flow cytometry, RGS–Galpha-o binding. RGS4–Galpha-o binding response, % at 10 µM. 1,600 compounds, 99% hits. AID 1504;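 note: fluorescently labeled Galpha-o bound to GDP with aluminium fluoride binding biotinylated RGS beads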
# Target sequence (P09471 whole entry, looked up): as above
# Target sequence (P49798 whole entry, looked up): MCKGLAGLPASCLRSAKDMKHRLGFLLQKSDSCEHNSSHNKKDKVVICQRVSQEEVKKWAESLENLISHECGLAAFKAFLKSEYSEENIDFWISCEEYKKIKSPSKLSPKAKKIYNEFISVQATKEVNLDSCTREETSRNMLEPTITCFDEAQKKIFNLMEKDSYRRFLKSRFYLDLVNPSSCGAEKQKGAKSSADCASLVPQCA
# Avidin counter: biotin-avidin bead binding disruption counter-screen; inhibition, % at 10 µM; AID 1783; shares compounds with RGS16-Gao HTS; streptavidin beads, fluorescein-biotin binding, flow cytometry; 1,700 tested, under 10 active;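 active = inhibition above 50%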;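 note: median green fluorescence of gated singlet beads compared with DMSO control wells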
# RGS8-Gao single: RGS8-Galphao interaction regulation, single point confirmation; shares compounds with RGS16-Gao HTS; binding response (% of control), % at 10 µM; bead-based flow cytometry RGS8-Galphao binding, fluorescence; actives lie on both sides; 1,700 compounds, 3% hits; in the data active = binding response below about 72% or above about 130%; inactive = in between;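 note: Galphao activated as GDP AlF4 complex before binding bead RGS8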
# RGS7-Gao confirm: confirmation of regulators of human RGS7-Galphao interaction | shares compounds with RGS16-Gao HTS | bead-based flow cytometry RGS7-Galphao binding; actives lie on both sides | response (percent of control binding), % at 10 µM | 1,700 compounds, 7.8% hits | AID 1837; in the data active = response below about 75% or above about 130%; inactive = in between;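 note: fluorescent Galphao activated with GDP and aluminum fluoride binding bead-coupled RGS7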
# RGS16-Gao single: RGS16-Galphao interaction regulation, single point confirmation | shares compounds with RGS16-Gao HTS | bead-based flow cytometry, RGS16-Galphao binding; actives lie on both sides | response (% of control binding), % at 10 µM | 1,700 compounds, 4% hits | AID 1838; in the data active = response below about 74% or above about 130%; inactive = in between;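 note: Galphao activated as the GDP aluminium fluoride complex binding bead-coupled RGS16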
# RGS4-Gao single: RGS4-Galphao interaction regulation, single point confirmation; binding response (% of control), % at 10 µM; AID 1840; 1,700 compounds, 4% hits; shares compounds with RGS16-Gao HTS; RGS4-Galphao binding, multiplexed bead flow cytometry; actives lie on both sides; in the data active = binding response below about 74% or above about 130%; inactive = in between
# RGS19-Gao single: RGS19-Galphao interaction regulation, single point confirmation; bead-based flow cytometry RGS19-Galphao binding; actives lie on both sides; response (percent of control binding), % at 10 µM; shares compounds with RGS16-Gao HTS; AID 1841; 1,700 compounds, 5% hits; in the data active = response below about 50% or above about 160%; inactive = in between
# A number is an active result; n = inactive; u = inconclusive; x = no result given; + = active, no number; [ ] = remark or other dose. Hits are enriched below; roughly 1.2% of the tested compounds scored in any of these assays. Unless noted, the rule behind the calls is not given here.
SMILES,RGS7-Gao,RGS4-Gao reg,RGS16-Gao HTS,RGS8-Gao reg,Avidin bead fluor,GSH bead fluor,Avidin counter,RGS8-Gao single,RGS7-Gao confirm,RGS16-Gao single,RGS4-Gao single,RGS19-Gao single,others
O=c1c2c3c(sc2nc(NCCOCCO)n1Cc1ccco1)CCCCC3,u,39,n,46,n,x,n,n,n,n,n,n,
COC(=O)CCC(=O)NNC(=O)CCCOc1ccc(Cl)cc1Cl,n,n,n,n,n,n,x,x,x,x,x,x,
CN(C)C(=O)CSc1nnc(-c2ccc(F)cc2)c2ccccc12,u,28,n,51,n,x,n,n,n,n,n,n,
CCOc1ccc(-n2c(C)nc3cc(C(=O)NCCCN4CCOCC4)ccc32)cc1,n,n,n,n,n,n,x,x,x,x,x,x,
O=C(CCN1C(=O)/C(=C/c2ccccc2Cl)SC1=S)NC1=NCCS1,n,n,n,157[activator],n,n,n,n,n,n,n,n,RGS4-Gao HTS=127
Cc1nnc(Nc2ccc3c(c2)ncn3C)c2ccccc12,n,n,n,146[activator],n,n,n,n,n,n,n,n,RGS4-Gao HTS=115
S=c1[nH]nc(-c2ccc(Cl)cc2)n1/N=C/C=C/c1ccco1,u,n,n,n,n,x,x,x,x,x,x,x,
O=C(c1ccco1)N(CCC(c1ccccc1)c1ccco1)Cc1ccco1 (centres undefined),14,23,2.3,12,n,n,n,n,n,n,n,n,
Cc1nc(Cl)c(Cl)n1CCOc1ccccc1,u,-14,-7.5,6.8,n,x,n,n,n,n,n,n,
CC1(CC(=O)N/N=C/c2ccc(-c3cccc(C(F)(F)F)c3)o2)OCCO1,262[activator],169[activator],204[activator],n,254,n,n,n,n,n,n,n,
C=CCc1cccc2cc(C(=O)N3CCN(c4ccccn4)CC3)c(=O)oc12,n,n,n,n,n,n,x,x,x,x,x,x,
CN(CC(=O)Nc1ccc(Cl)c(Cl)c1)Cc1nnc(-c2ccc(F)cc2)o1,n,n,n,n,n,n,x,x,x,x,x,x,
CS(=O)(=O)Nc1ccc(C(=O)NCCC2=CCCCC2)cc1,x,x,x,x,x,n,n,n,n,n,n,n,
Cc1c(C(=O)NC(C)CCc2ccccc2)cccc1[N+](=O)[O-] (centres undefined),n,n,n,n,n,n,x,x,x,x,x,x,
O=C(Nc1ccc(Cl)c(Cl)c1)OCCNC(=O)c1ccncc1,u,n,n,n,n,n,n,n,n,n,n,n,
CC(C)(C)c1ccc(C(=O)NNc2cc(N3CCCCC3)nc(N3CCCCC3)n2)cc1,643[activator],842[activator],560[activator],173[activator],175,119,n,n,n,n,n,n,
CCN(CCCNC(=O)CN(C)S(=O)(=O)c1cccc2nsnc12)c1cccc(C)c1,x,x,x,x,x,n,n,n,n,n,n,n,
Cn1cccc1/C=C1\SC(=S)N(NC(=O)c2ccccc2O)C1=O,u,n,n,n,n,x,x,x,x,x,x,x,
COC(=O)C(F)(F)Sc1c(C)[nH]c2ccccc12,157.8[activator],n,n,n,143,n,n,n,n,n,n,n,RGS4-Gao HTS=118.8
Nc1cccnc1Sc1ccc([N+](=O)[O-])cn1,5.8,4.3,n,5.6,n,n,n,n,131[activator],n,n,n,
CC(C)CCNC1=NCCCCC1,n,n,n,n,n,n,x,x,x,x,x,x,
CC1(C)Cc2c(sc(NC(=O)c3ccco3)c2C#N)CO1,-35,-105,-105,2.6,x,n,n,n,n,n,n,n,
O=C(O)[C@H]1Cc2ccccc2CN1S(=O)(=O)c1ccc(F)cc1,u,n,n,n,n,x,n,n,n,n,n,n,
COc1ccc(NC(=O)C2CC(=O)OC2c2ccccc2)cc1 (centres undefined),n,n,24.1,n,n,n,n,n,n,n,n,n,RGS4-Gao HTS=96.4
O=C(Nc1ccc(Oc2ccccc2)cc1)C1CCCO1 (centres undefined),n,n,n,n,n,n,x,x,x,x,x,x,
SMILES,RGS7-Gao,RGS4-Gao reg,RGS16-Gao HTS,RGS8-Gao reg,Avidin bead fluor,GSH bead fluor,Avidin counter,RGS8-Gao single,RGS7-Gao confirm,RGS16-Gao single,RGS4-Gao single,RGS19-Gao single,others
CCOc1ccc(C(=O)/C=C/c2ccc(SC)cc2)cc1,n,n,n,n,n,n,x,x,x,x,x,x,
N#C/C(=C(/O)CSc1nnc(Cc2cccs2)n1C1CCCCC1)c1nc2ccccc2[nH]1,46,33,n,51,n,228,n,n,n,n,n,n,
Cc1cnc(-c2nnc(N(C)C(=O)C3CCCO3)s2)cn1 (centres undefined),n,n,-47,n,n,n,n,n,n,n,n,n,RGS4-Gao HTS=56
CCc1cc(=O)oc2c(C)c(OCC(=O)N3CCCc4ccccc43)ccc12,n,n,n,159[activator],n,n,n,n,n,n,n,n,RGS4-Gao HTS=133
Cc1cccc(NC(=O)c2ccccc2-c2ccccc2)c1,u,n,n,n,n,n,x,x,x,x,x,x,
CC1(C)CC(=O)C2=C(C1)N(c1ccc(F)cc1)C(N)=C(C#N)C2c1cccs1 (centres undefined),n,n,n,n,n,n,x,x,x,x,x,x,
COc1ccccc1C(=O)NN1C(=O)/C(=C/c2cccn2C)SC1=S,x,x,x,x,95,x,n,n,n,n,n,n,
CC(C)C(=O)NC(NC1CCS(=O)(=O)C1)C(Cl)(Cl)Cl (centres undefined),n,n,n,n,n,n,x,x,x,x,x,x,
CN(C)CCNc1oc(-c2cccc(Cl)c2)nc1C#N,12,0.2,5.0,31,n,n,n,n,n,n,n,n,
COc1cccc(CNC(=O)CCC2CCCN(Cc3ccc4c(c3)CCO4)C2)c1 (centres undefined),u,n,n,n,n,x,x,x,x,x,x,x,
CCOc1ccc(N2C(=O)C3C(c4ccc(O)cc4)NC(CCSC)(C(=O)OC)C3C2=O)cc1 (centres undefined),n,n,n,n,n,n,x,x,x,x,x,x,
CCC(=O)Nc1ccc(N2CCN(S(C)(=O)=O)CC2)cc1,n,n,n,n,n,n,x,x,x,x,x,x,
